PubChem BioAssay AID1159580 (chemical genetic matrix, 2015)
Values joined by “and” are separate entries in the source; they are usually repeats but may differ in a detail not shown here. Identical values can stand only once. Screen size: about 5,500 compounds; about 2,000 (36%) were called active. Another 18% or so got no clear call; they are omitted. Rule as the data show it: active = normalized growth mostly below about 0.91 (no sharp cut-off); inconclusive = no clear call, values can overlap the other calls; inactive = mostly above about 0.92. This is one part of the list.

Assay: chemical genetic growth profiling, strain panel (AID 1159580);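 also: tested at 20 µM; growth read once vehicle control cultures reached saturation at 30 °C; 1 = growth at the plate median or of vehicle wells; lower values mean less growth of the strain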
Details: S. cerevisiae deletion strains, growth OD

Measured: normalized growth

C[C@H]1c2cccc(O)c2C(O)=C2C(=O)[C@]3(O)C(O)=C(C(N)=O)C(=O)[C@@H](N(C)C)[C@@H]3[C@@H](O)[C@@H]21
active: locus YGL248W, strain PDE1, stronger effect = lower value 0.854 | strain wtn01, stronger effect = lower value 0.891
inactive: locus YAL021C, strain ccr4, stronger effect = lower value 0.991 | locus YAL026C, strain drs2, stronger effect = lower value 0.978 | locus YAL030W, strain snc1, stronger effect = lower value 0.976 | locus YBL061C, strain skt5, stronger effect = lower value 0.995 | locus YBR009C, strain hhf1, stronger effect = lower value 0.958 | locus YBR021W, strain FUR4, stronger effect = lower value 0.884 | locus YBR023C, strain chs3, stronger effect = lower value 0.987 | locus YBR171W, strain sec66, stronger effect = lower value 0.956 | locus YBR229C, strain ROT2, stronger effect = lower value 1 | locus YBR231C, strain swc5, stronger effect = lower value 0.979 | locus YBR279W, strain paf1, stronger effect = lower value 0.988 | locus YCL011C, strain gbp2, stronger effect = lower value 0.971 | locus YCL016C, strain dcc1, stronger effect = lower value 1.02 | locus YCL029C, strain bik1, stronger effect = lower value 0.953 | locus YCL069W, strain vba3, stronger effect = lower value 0.956 | locus YCR088W, strain abp1, stronger effect = lower value 0.985 | locus YDL005C, strain med2, stronger effect = lower value 0.998 | locus YDL035C, strain GPR1, stronger effect = lower value 0.963 | locus YDL040C, strain nat1, stronger effect = lower value 0.975 | locus YDL074C, strain BRE1, stronger effect = lower value 0.963 | locus YDL101C, strain DUN1, stronger effect = lower value 0.984 | locus YDL185W, strain tfp1, stronger effect = lower value 0.954 | locus YDL192W, strain arf1, stronger effect = lower value 0.966 | locus YDR001C, strain nth1, stronger effect = lower value 0.984 | locus YDR069C, strain doa4, stronger effect = lower value 0.973 | locus YDR101C, strain arx1, stronger effect = lower value 1.01 | locus YDR137W, strain rgp1, stronger effect = lower value 0.962 | locus YDR159W, strain sac3, stronger effect = lower value 0.951 | locus YDR162C, strain NBP2, stronger effect = lower value 0.978 | locus YDR195W, strain ref2 0.979 | locus YDR297W, strain sur2, stronger effect = lower value 0.991 | locus YDR318W, strain mcm21, stronger effect = lower value 0.961 | locus YDR334W, strain swr1, stronger effect = lower value 0.944 | locus YDR335W, strain msn5, stronger effect = lower value 0.988 | locus YDR388W, stronger effect = lower value 0.98 | locus YDR392W, strain spt3, stronger effect = lower value 0.911 | locus YDR502C, strain sam2, stronger effect = lower value 0.979 | locus YEL003W, strain gim4, stronger effect = lower value 0.978 | locus YEL037C, strain rad23, stronger effect = lower value 0.975 | locus YEL061C, strain CIN8 (second series), stronger effect = lower value 0.971 | locus YEL061C, strain CIN8, stronger effect = lower value 0.984 | locus YER015W, strain faa2, stronger effect = lower value 0.977 | locus YER016W, strain bim1, stronger effect = lower value 1.01 | locus YER110C, stronger effect = lower value 0.965 | locus YER111C, strain swi4, stronger effect = lower value 0.995 | locus YER155C, strain BEM2 (second series), stronger effect = lower value 0.886 | locus YER155C, strain BEM2, stronger effect = lower value 1.01 | locus YER167W, strain BCK2, stronger effect = lower value 0.994 | locus YFR010W, strain ubp6, stronger effect = lower value 0.955 | locus YGL078C, strain dbp3, stronger effect = lower value 0.968 | locus YGL086W, strain mad1, stronger effect = lower value 0.992 | locus YGL167C, strain pmr1, stronger effect = lower value 0.965 | locus YGL173C, strain kem1, stronger effect = lower value 0.975 | locus YGL227W, strain vid30, stronger effect = lower value 0.987 | locus YGL240W, strain doc1, stronger effect = lower value 0.96 | locus YGL253W, strain hxk2, stronger effect = lower value 0.988 | locus YGR135W, strain pre9, stronger effect = lower value 0.923 | locus YGR229C, strain SMI1, stronger effect = lower value 0.983 | locus YGR252W, strain gcn5, stronger effect = lower value 0.93 | locus YHR013C, strain ard1, stronger effect = lower value 1.05 | locus YHR027C, strain rpn1, stronger effect = lower value 0.98 | locus YHR030C, strain SLT2, stronger effect = lower value 0.996 and 1.03 | locus YHR079C, strain IRE1 (second series), stronger effect = lower value 0.978 | locus YHR079C, strain IRE1, stronger effect = lower value 1.03 | locus YHR094C, strain hxt1, stronger effect = lower value 0.987 | locus YHR129C, strain ARP1, stronger effect = lower value 0.994 | locus YHR142W, strain chs7, stronger effect = lower value 0.998 | locus YHR200W, strain rpn10, stronger effect = lower value 0.97 | locus YIL066C, strain RNR3, stronger effect = lower value 0.974 | locus YIL073C, strain SPO22, stronger effect = lower value 0.751 | locus YIL125W, strain kgd1, stronger effect = lower value 0.983 | locus YIR030C, strain dcg1, stronger effect = lower value 0.961 | locus YJL092W, strain hpr5, stronger effect = lower value 0.991 | locus YJL095W, strain BCK1 (second series), stronger effect = lower value 0.979 | locus YJL095W, strain BCK1, stronger effect = lower value 0.929 and 1.03 | locus YJL115W, strain asf1, stronger effect = lower value 0.963 | locus YJL129C, strain trk1, stronger effect = lower value 0.991 | locus YJL134W, strain LCB3, stronger effect = lower value 1 | locus YJL154C, strain vps35, stronger effect = lower value 0.983 | locus YJL164C, strain tpk1, stronger effect = lower value 0.976 | locus YJL166W, strain qcr8, stronger effect = lower value 0.944 | locus YJL168C, strain set2, stronger effect = lower value 0.985 | locus YJL187C, strain SWE1 (second series), stronger effect = lower value 0.97 | locus YJR043C, strain POL32, stronger effect = lower value 0.958 | locus YJR066W, strain TOR1, stronger effect = lower value 0.928 | locus YKL009W, strain mrt4, stronger effect = lower value 0.967 | locus YKL068W, stronger effect = lower value 0.986 | locus YKL085W, strain MDH1 (second series), stronger effect = lower value 0.972 | locus YKL085W, strain MDH1, stronger effect = lower value 0.972 | locus YKL160W, strain elf1, stronger effect = lower value 0.992 | locus YKL190W, strain CNB1, stronger effect = lower value 0.988 | locus YKR001C, strain vps1, stronger effect = lower value 0.942 | locus YKR026C, strain gcn3, stronger effect = lower value 0.972 | locus YKR091W, strain srl3, stronger effect = lower value 0.985 | locus YLL001W, strain dnm1, stronger effect = lower value 0.974 | locus YLL026W, stronger effect = lower value 0.991 | locus YLL041C, strain sdh2, stronger effect = lower value 0.973 | locus YLR027C, strain aat2, stronger effect = lower value 0.998 | locus YLR039C, strain RIC1, stronger effect = lower value 0.971 | locus YLR058C, strain SHM2, stronger effect = lower value 0.976 | locus YLR102C, strain apc9, stronger effect = lower value 0.968 | locus YLR113W, strain HOG1, stronger effect = lower value 1.08 | locus YLR221C, strain rsa3, stronger effect = lower value 0.962 | locus YLR258W, strain gsy2, stronger effect = lower value 0.978 | locus YLR262C, strain YPT6 (second series), stronger effect = lower value 0.936 | locus YLR262C, strain YPT6, stronger effect = lower value 0.967 | locus YLR268W, strain sec22, stronger effect = lower value 0.955 | locus YLR320W, strain mms22, stronger effect = lower value 0.944 | locus YLR330W, strain CHS5, stronger effect = lower value 0.979 | locus YLR342W, strain FKS1 (second series), stronger effect = lower value 0.859 | locus YLR342W, strain FKS1, stronger effect = lower value 0.977 | locus YLR357W, strain rsc2, stronger effect = lower value 0.911 | locus YLR370C, strain arc18, stronger effect = lower value 0.982 | locus YLR371W, strain rom2, stronger effect = lower value 0.963 | locus YLR384C, strain iki3, stronger effect = lower value 1 | locus YLR418C, strain cdc73, stronger effect = lower value 0.91 | locus YML016C, strain PPZ1, stronger effect = lower value 0.979 | locus YML032C, strain rad52, stronger effect = lower value 0.984 | locus YML120C, strain ndi1, stronger effect = lower value 0.97 | locus YML124C, strain tub3, stronger effect = lower value 0.993 | locus YMR058W, strain fet3, stronger effect = lower value 0.947 | locus YMR078C, strain ctf18, stronger effect = lower value 0.963 | locus YMR125W, strain sto1, stronger effect = lower value 0.958 | locus YMR129W, stronger effect = lower value 0.989 | locus YMR205C, strain PFK2, stronger effect = lower value 0.992 | locus YMR223W, strain ubp8, stronger effect = lower value 0.922 | locus YMR231W, strain pep5, stronger effect = lower value 0.989 | locus YMR307W, strain GAS1, stronger effect = lower value 1.08 | locus YNL067W, strain RPL9B, stronger effect = lower value 0.939 | locus YNL071W, strain lat1, stronger effect = lower value 0.975 | locus YNL183C, strain NPR1, stronger effect = lower value 0.987 | locus YNL209W, strain ssb2, stronger effect = lower value 0.985 | locus YNL233W, strain BNI4, stronger effect = lower value 0.939 | locus YNL248C, strain rpa49, stronger effect = lower value 0.95 | locus YNL250W, strain rad50, stronger effect = lower value 0.966 | locus YNL271C, strain bni1, stronger effect = lower value 0.981 | locus YNL298W, strain CLA4, stronger effect = lower value 0.969 | locus YNL307C, strain MCK1, stronger effect = lower value 0.973 | locus YNL322C, strain KRE1 (second series), stronger effect = lower value 0.969 | locus YNL322C, strain KRE1, stronger effect = lower value 0.991 | locus YNR049C, strain mso1, stronger effect = lower value 0.984 | locus YNR052C, strain pop2, stronger effect = lower value 0.979 | locus YOL012C, strain htz1 1.14 | locus YOL147C, strain pex11, stronger effect = lower value 0.988 | locus YOR001W, strain rrp6, stronger effect = lower value 0.923 | locus YOR061W, strain CKA2, stronger effect = lower value 0.993 | locus YOR069W, strain VPS5, stronger effect = lower value 0.998 | locus YOR070C, strain gyp1, stronger effect = lower value 0.99 | locus YOR080W, strain dia2, stronger effect = lower value 0.982 | locus YOR083W, strain WHI5, stronger effect = lower value 1 | locus YOR106W, strain vam3, stronger effect = lower value 0.965 | locus YOR136W, strain idh2, stronger effect = lower value 0.98 | locus YOR144C, strain elg1, stronger effect = lower value 0.995 | locus YOR184W, strain ser1, stronger effect = lower value 0.939 | locus YOR231W, strain MKK1, stronger effect = lower value 1.06 | locus YOR265W, strain rbl2, stronger effect = lower value 0.992 | locus YOR270C, strain vph1, stronger effect = lower value 0.943 | locus YOR290C, strain snf2, stronger effect = lower value 1 | locus YOR316C, strain cot1, stronger effect = lower value 0.973 | locus YPL051W, strain arl3, stronger effect = lower value 0.993 | locus YPL055C, strain LGE1, stronger effect = lower value 0.866 | locus YPL078C, strain atp4, stronger effect = lower value 0.999 | locus YPL106C, strain sse1, stronger effect = lower value 0.912 | locus YPL240C, strain hsp82, stronger effect = lower value 0.984 | locus YPL241C, strain CIN2, stronger effect = lower value 0.998 | locus YPL256C, strain CLN2, stronger effect = lower value 1.05 | locus YPR119W, strain clb2, stronger effect = lower value 0.98 | locus YPR141C, strain kar3, stronger effect = lower value 0.965 | locus YPR163C, strain tif3, stronger effect = lower value 0.985 | locus YPR167C, strain met16, stronger effect = lower value 0.982
